Screen size: about 340,000 compounds; about 2,100 (0.62%) were called active.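 Rule for the calls: active = first-screen hits whose inhibition reached a set limit at any dose in the follow-up dose series; inconclusive = inhibition above the set first-screen limit but never retested; inactive = the rest.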 Only a sample is shown. Measured potencies and affinities stand elsewhere.
Molecular target: Rac GTPase-activating protein 1 (Homo sapiens) (UniProt Q9H0H5)
Test: MgcRacGAP GTPase-activating activity inhibitors, confirmation, biochemical, ADP Hunter fluorescence, primary and confirmatory (AID 624330);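 note: fluorescence reports GDP produced by GAP-driven GTP hydrolysis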
Conditions: MgcRacGAP-stimulated Rac1 GTP hydrolysis, at 30 µM, stronger effect = higher value, GST-tagged Rac1 F28L mutant substrate

Rac GTPase-activating protein 1 (Homo sapiens), sequence (Q9H0H5 whole entry, looked up): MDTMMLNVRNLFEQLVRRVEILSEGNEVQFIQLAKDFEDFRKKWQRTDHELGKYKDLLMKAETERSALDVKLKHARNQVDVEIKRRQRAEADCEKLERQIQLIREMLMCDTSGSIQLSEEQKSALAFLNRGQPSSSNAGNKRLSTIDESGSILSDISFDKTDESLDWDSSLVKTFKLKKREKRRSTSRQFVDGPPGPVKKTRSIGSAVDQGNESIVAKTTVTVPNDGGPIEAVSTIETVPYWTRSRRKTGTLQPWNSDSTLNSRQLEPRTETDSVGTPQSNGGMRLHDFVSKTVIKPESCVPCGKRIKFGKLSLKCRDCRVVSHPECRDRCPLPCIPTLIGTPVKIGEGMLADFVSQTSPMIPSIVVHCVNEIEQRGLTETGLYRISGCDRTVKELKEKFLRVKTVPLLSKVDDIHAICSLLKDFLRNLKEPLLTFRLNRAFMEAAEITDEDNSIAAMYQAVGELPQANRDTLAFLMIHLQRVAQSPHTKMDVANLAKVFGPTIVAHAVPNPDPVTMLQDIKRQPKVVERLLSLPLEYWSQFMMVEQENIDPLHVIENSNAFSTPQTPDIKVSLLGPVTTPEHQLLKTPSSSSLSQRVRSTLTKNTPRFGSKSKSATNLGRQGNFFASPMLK

inhibition, inactive:
CCN(CC(=O)Nc1ccc(NC(C)=O)cc1)C(=O)c1ccc2c(c1)S(=O)(=O)N=C1CCCCCN12 1.15%, CCOc1ccccc1NC(=S)N1CCCCCC1 5.32%, CCOC(=O)/C(C#N)=C1/C=CN(Cc2ccccc2)C=N1 6.15%, CCOC(=O)/C(C#N)=C1/C=Cc2ccccc2N1CC 12.8%, CCCCN1C(=O)/C(=C(/C#N)C(N)=O)c2ccccc21 10.6%, CCOC(=O)C(C#N)=C1CCN(Cc2ccccc2)CC1 11.1%, Cc1ccc(C(=O)NC(NCc2ccco2)C(Cl)(Cl)Cl)cc1 (stereo not given) 2.01%, O=C(NCCCN1CCCC1)c1ccc2c(c1)N(Cc1ccccc1)CCS2 -3.35%, O=C(COC(=O)CCc1c[nH]c2ccccc12)NCc1ccccc1 4.56%, COCCNC(=S)N(Cc1cc2cc(C)ccc2n2nnnc12)C1CCCC1 1.01%, COc1ccc(C(=O)NC(=S)N(C)Cc2ccccc2)cc1Br 3.69%, Cc1nc2scc(C)n2c(=O)c1S(=O)(=O)N1CCN(c2ccc(F)cc2)CC1 5.64%, Cc1nc2scc(C)n2c(=O)c1S(=O)(=O)N1CCN(c2ccccc2)CC1 1.78%, O=CN(/C=C1\Sc2ccccc2C1=O)Cc1ccccc1 10%, Cc1ccc(Nc2ncnc3sc(C)c(C)c23)cc1 18.3%, Cc1sc2ncnc(N/N=C/c3cccc(O)c3)c2c1C 20.2%, COc1ccc(/C=N/Nc2ncnc3sc(C)c(C)c23)cc1 11.8%, Cc1sc2ncnc(Nc3ccccc3)c2c1C 4.64%, COCCOc1cc(NC(=O)CS(=O)(=O)CC(=O)N(C)C)c(Cl)cc1Cl -10.1%, O=C(Nc1cccc(Cl)c1)C1C2C=CC3(O2)C1C(=O)N(CCN1CCCCC1)C3C(=O)NC1CCCCC1 (stereo not given) 4.26%, CCN(CC)C(=O)CN(c1ccc(C)cc1)S(=O)(=O)c1ccc(SC)cc1 3.34%, COc1ccc(C2CC(=O)Nc3ccccc3S2(=O)=O)cc1OC (stereo not given) 11.4%, O=C(Nc1cccc(C(=O)Nc2ccccc2F)c1)c1ccccc1 -9.87%, CN(C)c1ccc(/C=C/C(=O)c2cccnc2)cc1 10.2%, CN(C)c1ccc(/C=C/c2ccncc2)cc1 16.4%, O=C(CSc1ccc2nnc(-c3cccnc3)n2n1)Nc1ccccc1C(F)(F)F 6.49%, Oc1ccc(Cl)cc1C=Nc1ccccc1Br 4.11%, CCN(CC)c1ccc(N=Cc2cc(Br)ccc2O)cc1 10.9%, Oc1ccc(Cl)cc1/C=N/c1nccs1 3.22%, OCC(CO)(CO)N=Cc1cc(Br)ccc1O 8.85%, Cc1cccc(C=Nc2ccc3c(c2)oc2ccccc23)c1O 25.6%, Oc1cccc(C=Nc2cccc3ccccc23)c1O -2.71%, COc1ccccc1-c1nnc(SCC(=O)Nc2ccc(S(N)(=O)=O)cc2)n1C 7.69%, C[C@H](CO)N1C[C@H](C)[C@H](CN(C)C(=O)Nc2ccc(C(C)(C)C)cc2)OCc2cnnn2CCCC1=O -5.61%, COc1ccc(OC)c(S(=O)(=O)NCC(=O)NC2CCCc3ccccc32)c1 (stereo not given) 6.06%, O=C(Nc1ccc2c(c1)OCO2)C1CCCN1C(=O)OCc1ccccc1 (stereo not given) 6.44%, C=CCN(CC=C)CCOc1ccc(OC(C)C)cc1 26.4%, COc1ccc2c(c1)c(C(=O)N/N=C/c1ccc(OC)c(OC)c1)c(C)n2C -2.93%, COc1ccc2c(c1)c(C(=O)N/N=C/c1cccc(O)c1)c(C)n2C 16.9%, COc1ccc2nc(C)cc(SCC(=O)N/N=C/c3ccccc3)c2c1 5.43%, COc1ccc2nc(C)cc(SCC(=O)N/N=C/c3ccc(O)cc3O)c2c1 17.7%, CC(=O)Nc1c2c(nn1-c1ccc(Cl)cc1)CSC2 2.25%, O=C(CCc1ccccc1)NNC(=O)COc1ccccc1 11.8%, Cc1ccc2ccc(C(Nc3cccc(C(F)(F)F)c3)c3cccnc3)c(O)c2n1 (stereo not given) 10.8%, COc1cc(CCC(=O)OCC(=O)N(CCC#N)c2ccccc2)cc(OC)c1OC 7.7%, COc1cccc(CNCCO)c1OCc1ccccc1Cl 9.99%, Oc1ccc(NCc2ccccc2OCc2ccccc2)cc1 11.9%, Cc1ccc(NCc2ccccc2OCc2ccccc2F)cc1 11.5%, COc1cc(CNc2ncn[nH]2)ccc1OCc1cccc(C)c1 8.87%, COc1cc(CNc2ccc3[nH]c(=O)[nH]c3c2)ccc1OCc1ccc(C)cc1 16.9%, CCOc1cc(CNc2ncn[nH]2)ccc1OCC(=O)NC(C)(C)C 1.46%, CCOc1cc(CNC)ccc1OCC(=O)NC(C)(C)C 2.12%, COc1cccc(CNc2ccc3[nH]c(=O)[nH]c3c2)c1OCc1ccc(F)cc1 26.2%, COc1ccc(C(=O)Nc2ccncc2)c(OC)c1 13.1%, Cn1cc(C(=O)C(=O)NC2CCCCC2)c2ccccc21 10%, COc1ccc(C(CNC(=O)c2ccc(NS(=O)(=O)c3ccc(F)cc3)cc2)N2CCOCC2)cc1 (stereo not given) 4.8%, CN(CC(=O)Nc1ccc(F)c(F)c1F)C(=O)CN1C(=O)NC2(CCCC2)C1=O 9.6%, CCOC(=O)c1cc2ccc3ccccc3c2oc1=O 8.31%, Cc1ccc2c(c1)nnn2C1CCN(CC(=O)NNC(=O)c2ccco2)CC1 0.28%, CCOc1cccc(CNc2ccc(O)cc2)c1OCc1ccc(Cl)cc1 19.5%, CCOc1cccc(CNc2ccc(O)cc2)c1OCc1ccccc1Cl 29.3%, CCCCCCN1C[C@@H](O)[C@H](n2cc(-c3ccc(F)cc3)nn2)C[C@@H]1c1ccc(C)cc1 6.07%, CNCc1c(OCc2ccccc2F)ccc2ccccc12 -6.3%, O=C1CNC(=O)/C(=C/c2ccco2)N1 14.3%, O=C1/C(=C\c2ccco2)SC(=S)N1c1ccccc1 23.6%, O=C1C(=Cc2cccs2)C(=O)c2ccccc21 4.2%, O=C1/C(=C\c2ccco2)CCC/C1=C\c1ccco1 38.4%, O=C1CNC(=O)/C(=C/c2cccs2)N1 0.05%, O=C1/C(=C\c2ccco2)NC(=S)N1c1ccccc1 21.9%, O=C1/C(=C/c2ccco2)CCc2ccccc21 8.52%, O=C1NC(=O)/C(=C/c2ccco2)N1 11%, O=C(NCc1cccc(Cl)c1)c1ccc(CS(=O)Cc2ccccc2Cl)o1 (stereo not given) -7.5%, C[C@@H]1CCCCO[C@H](CN(C)C(=O)Nc2ccc3c(c2)OCO3)[C@H](C)CN([C@@H](C)CO)C(=O)c2cc(NS(=O)(=O)c3ccc(Cl)cc3)ccc2O1 10.2%, O=C(CN1CCOc2ccccc21)NCc1ccccc1 -7.36%, O=C(N/N=C\c1ccccn1)C1COc2cc3ccccc3cc2O1 (stereo not given) 15.9%, CN1/C(=C/C2CC(=O)NC2=O)C(C)(C)c2ccccc21 (stereo not given) 6.09%, O=c1oc2c(CN3CCCCC3)c(O)ccc2c2c1CCCC2 -1.27%, COc1ccc(-c2noc(CCC(=O)NCCCN3CCC(C)CC3)n2)cc1 8.68%, O=C(COc1ccc(S(=O)(=O)N2CCCC2)cc1)N1CCN(c2ccccc2F)CC1 3.38%, CCN(Cc1ccncc1)C(=O)c1ccc2c(c1)S(=O)(=O)c1ccccc1C2=O -39.1%, CC1=CN2C(=N)/C(=C/c3ccco3)C(=O)N=C2S1 5.23%, COc1cc(/C=C2/C(=N)N3C=CSC3=NC2=O)ccc1OCCCOc1cc(C)ccc1C 4.39%, CCS(=O)(=O)C1=NN2C(=N)/C(=C\c3ccc(OC(=O)c4ccco4)c(OC)c3)C(=O)N=C2S1 30.5%, CCC1=NN2C(=N)/C(=C\c3ccc(SCc4ccco4)o3)C(=O)N=C2S1 45.8%, CCCC1=NN2C(=N)/C(=C\c3ccc(SCc4ccco4)o3)C(=O)N=C2S1 60.1%, C=CCOc1ccc(/C=C2\C(=N)N3N=C(S(=O)(=O)CC)SC3=NC2=O)cc1OC -6.72%, CCOc1cc(/C=C2\C(=N)N3N=C(S(C)(=O)=O)SC3=NC2=O)ccc1OCCOc1cccc(OC)c1 12.1%, CCOc1cc(/C=C2\C(=N)N3N=C(S(=O)(=O)CC)SC3=NC2=O)ccc1OC(=O)c1ccco1 26.5%, CCC(=O)Nc1cc(-c2nn(C)c(=O)c3ccccc23)ccc1N1CCOCC1 1.97%, Cc1csc(SC(C)C(=O)NCc2ccc3c(c2)OCO3)n1 (stereo not given) 6%, Cc1ncc(C[n+]2csc(CCOC(=O)C34CC5CC(CC(C5)C3)C4)c2C)c(N)n1 1.84%, CCOc1ccccc1OCC(=O)Nc1cc(S(=O)(=O)N2CCCCC2)ccc1OC 10.7%, Cn1c(Cc2ccccc2)nnc1SCc1nc2ccccc2c(=O)[nH]1 0.95%, COCC(=O)N1CCC(Oc2ccc(C(=O)N(C)Cc3nccs3)cc2)CC1 3.05%, CSc1ccccc1NC(=O)c1cccc(S(=O)(=O)N2CCN(C)CC2)c1 2.55%
